According to ChEMBL document CHEMBL3988442, “University of Dundee, Small-Polar-MMV Screening Library” (2021):
About 13,000 (27%) of roughly 48,000 compounds showed an effect of 50% or more. Some of the results follow.

system: Wolbachia pipientis; assay: Anti-Wolbachia Cell-Based Screen; type: functional; set-up: scale not given: in the data most compounds retested in dose-response had high values; settings: 5 µM

Row | Structure (SMILES) | Percent Effect
1 | O=S(=O)(c1ccc2c(c1)CCC2)N1CCCC(Cn2cncn2)C1 (stereo not given) | 1.903%
2 | COc1cc(OC)c(CNC(=O)NCC(=O)N2CCCC2)c(OC)c1 | 0.1885%
3 | COc1ccc(CN2Cc3cnn(C)c3C(COCC3CC3)C2)cc1 (stereo not given) | 13.17%
4 | CCCN1CCC(NC(=O)Nc2ccc(OC)c(OC)c2)CC1 | 8.494%
5 | Cc1noc(C)c1CN1CCCC2(CCN(C(=O)N3CCOCC3)C2)C1 (stereo not given) | 105.6%
6 | Cc1ccoc1C(=O)N1CC(C(=O)NCC2CC2)C2(CCOCC2)C1 (stereo not given) | -3.998%
7 | CC(C)CC(CNC(=O)NCc1cc[nH]n1)N1CCOCC1 (stereo not given) | 6.619%
8 | CC(=O)N1CC[C@H]2CC(=O)N(CCc3c[nH]cn3)CC[C@H]2C1 | 10.36%
9 | CN(C)C(=O)NCc1ncn2c1CN(S(C)(=O)=O)CCC2 | 2.726%
10 | COc1ncc(CN2CCCC(c3[nH]ncc3S(C)(=O)=O)C2)cn1 (stereo not given) | 102.2%
11 | O=C(Nc1ccc(F)cc1)N1C[C@H]2CC[C@@H]1CN(Cc1cccnc1)C2 | -11.36%
12 | CC1(C)CC(N2Cc3nc(N4CCOCC4)ncc3C2=O)CC(C)(C)N1 | 10.47%
13 | COc1ccc(CN2CCCC(N3CCCC3)C2)cc1Cn1cncn1 (stereo not given) | 15.57%
14 | CC(C)(C)c1nnc(NCc2ccc(F)cc2)o1 | -7.164%
15 | CCOCCCn1c(NC(=O)c2cc(C)no2)nc2ccccc21 | 106.1%
16 | Cc1ccc2nc(C3CCCN(CC(C)C)C3)nc(O)c2c1 (stereo not given) | 109.3%
17 | Cc1cc(CNc2cc(Cl)ccc2Cl)no1 | -3.438%
18 | CC(C)NC(=O)N(C)C(c1cccc(F)c1)c1ccccn1 (stereo not given) | 108.7%
19 | Cc1ncccc1C(=O)NC1(c2cccc(F)c2)CCOCC1 | -2.77%
20 | COCc1nc2nc(O)c3c(n2n1)NC(=O)CC3c1ccccc1Cl (stereo not given) | -6.394%
21 | COCC(=O)N1CCC2(CCN(Cc3ccccn3)CC2)CC1 | -21.07%
22 | CC(C)c1nc(C2CCCN2CC(=O)N2CCc3ccccc32)no1 (stereo not given) | 8.047%
23 | Cc1ncsc1CN1C[C@@H]2COC[C@]2(COc2ccc(C#N)cn2)C1 | -4.86%
24 | CC(Oc1ccc(C(=O)NCCNS(C)(=O)=O)cn1)c1ccccc1 (stereo not given) | 12.3%
25 | Cn1ncc2c(N[C@@H]3CS(=O)(=O)C[C@H]3O)nc(C(C)(C)C)nc21 | -3.65%

Row | Structure (SMILES) | Percent Effect
26 | Cc1nn(C)cc1CN1CCCC1c1cccc(Nc2nccs2)n1 (stereo not given) | 88.47%
27 | Cc1cc(C)c(CNC(=O)NCC(c2ccccc2)N(C)C)c(=O)[nH]1 (stereo not given) | 1.646%
28 | CC(C)OCC(=O)N1CCCN(Cc2ccc(C#N)cc2)CC1 | -9.345%
29 | CC(Cn1ccnc1)NCc1nncn1C1CCCCC1 (stereo not given) | -17.23%
30 | c1csc(CCC2CCCCN2Cc2noc(C3CC3)n2)c1 (stereo not given) | 94.56%
31 | Cc1cc(CN(C2CC2)C(C)C(C)C)no1 (stereo not given) | 5.492%
32 | Cc1cnn(CC2CCCN2Cc2nc3ccccc3nc2C)c1 (stereo not given) | 3.797%
33 | c1ccc(OCCN2CCC(c3cnccn3)CC2)cc1 | 90.65%
34 | CC(C)N(C)Cc1noc2c1CN(C(=O)c1cnccn1)CC2 | -8.266%
35 | Cc1cs/c(=N\C(=O)c2c3c(nc4onc(C)c24)CCC3)[nH]1 | 113%
36 | CN(CCOc1cccc(F)c1)Cc1nc2c(cnn2C)c(=O)[nH]1 | 123%
37 | Cc1occc1C(=O)N1CCCN(Cc2cnn(C(C)C)c2)CC1 | -5.086%
38 | CCOc1ccc(CC(CNC(=O)c2ccc(C)s2)C(N)=O)cc1 (stereo not given) | -16.33%
39 | Cc1nc(CN2C(=O)COC3(CCN(Cc4ccsc4)CC3)C2C)cs1.O=C(O)C(F)(F)F (stereo not given) | 114.5%
40 | COc1ccc2c(C)nc(N3C[C@@H](C)O[C@@H](C)C3)nc2c1 | -4.468%
41 | CNC(=O)[C@@H](c1ccccc1OC)N1CCC[C@H]1C(=O)NC(C)(C)C.Cl | 1.665%
42 | CC(C)CN1CCN(S(=O)(=O)c2cn(C)cn2)Cc2cccnc21.O=C(O)C(F)(F)F.O=C(O)C(F)(F)F | -3.796%
43 | CC(=O)N1CCC(N2CC[C@H](c3nc4cc(F)ccc4o3)C2)CC1 | -6.986%
44 | CNC(=O)[C@@H]1C[C@H]2CN(Cc3csc(C)n3)C[C@H]2N1C(C)C.O=C(O)C(F)(F)F.O=C(O)C(F)(F)F | 116.9%
45 | O=C(CCn1ccccc1=O)Nc1ccc(I)cc1 | -0.04239%
46 | Cc1ccc(C)c(-n2ccc3nc(N4CCCC4)ncc3c2=O)c1 | -2.601%
47 | NC(=O)CCC1CCCN(c2ccc3c(Cl)ccnc3c2F)C1 (stereo not given) | -4.467%
48 | CS(=O)(=O)c1nccn1CCOc1ccc(F)cc1Cl | 1.333%
49 | Cn1ccnc1CN1CCN(Cc2cc(C#N)ccc2F)CC1 | 0.8662%
50 | NC(=O)NC(=O)CCN(Cc1ccccc1)CC1CCOCC1 | -17.87%

Row | Structure (SMILES) | Percent Effect
51 | CCn1cc(CN2CCCN(C(=O)C3(C)CCOCC3)CC2)cn1 | 8.44%
52 | Cc1nc2n(n1)CC(NCC(=O)N(C)Cc1cccs1)CC2 (stereo not given) | 8.702%
53 | CS(=O)(=O)NCC1(c2ccccc2Br)CC1 | 1.161%
54 | COc1cc(CNC2CCc3nc(C(C)C)nn3C2)cc2c1OCO2 (stereo not given) | -4.906%
55 | CCOc1cc(=O)n2c(c1C(=O)OCc1ccc(F)cc1)CCCC2 | 95.56%
56 | Cc1nc(C)n(CC2CN(S(C)(=O)=O)Cc3nccn3C2)n1 (stereo not given) | 2.83%
57 | CC(C)(O)c1cn(C2CCN(C(=O)CCC(F)(F)F)CC2)nn1 | 13.09%
58 | Cn1ccnc1CN1CCC2(CC1)COCCN(c1ncccn1)C2 | 118.1%
59 | O=C(O)C(F)(F)F.O=C(c1cnccn1)N1C[C@@H]2C[C@@H](c3nc(C4CC4)cs3)O[C@@H]2C1 | 97.61%
60 | CC(=O)NCC1CN(c2ccc3c(Cl)ccnc3c2F)CCO1 (stereo not given) | -19.58%
61 | Cc1cncc(C(=O)N2CCC(Cn3cc(-c4ccsc4)nn3)CC2)c1 | -0.4456%
62 | CC(=O)NCCC(=O)Nc1cccc(N2CCN(CC3CC3)CC2)c1 | 8.668%
63 | c1cc(CNCc2ccnc(N3CCCC3)c2)c2c(c1)OCCCO2 | -11.45%
64 | CC(C(=O)NCc1cccc(N2CCCC2=O)c1)S(C)(=O)=O (stereo not given) | -9.157%
65 | CC(C)Cc1cc(NC(=O)c2ccccc2)n(C)n1 | 80.95%
66 | Cc1ccccc1-c1cccc(CN2C[C@H]3C(=O)NC[C@@]3(C(=O)O)C2)c1 | 6.685%
67 | O=C(NCCCN1CCN(c2ncccn2)CC1)Nc1ccccn1 | 10.78%
68 | O=C(Cc1ccsc1)NC1CCc2c(ccc(=O)n2CC2CC2)C1 (stereo not given) | -22.09%
69 | CN(C)C(=O)c1cccc(C2CNCCN2C)c1 (stereo not given) | 117.5%
70 | O=C(O)C(F)(F)F.O=C(c1ccoc1)N1CCCC2(CCC(=O)N2Cc2ccncc2)C1 (stereo not given) | -1.829%
71 | CCN(Cc1cnn(CC)c1)C(=O)Cn1c(=O)ccc2ccccc21 | 8.668%
72 | O=C(NCCNc1ncccn1)NCc1cccc(OC(F)F)c1 | -1.067%
73 | CC(NCc1cccc(C#N)c1)c1ccccn1.Cl (stereo not given) | -10.04%
74 | CCN(CC)C(=O)[C@@H]1C[C@H](N)CN1C(=O)c1cc2c([nH]c1=O)CCC2 | -7.026%
75 | CCC(=O)N1CCCN(C(=O)C2SCCc3sccc32)CC1 (stereo not given) | 13.84%

Row | Structure (SMILES) | Percent Effect
76 | CN(CCc1ccccc1)C(=O)CN1C(=O)OC[C@@H]1c1ccccc1 | -12.26%
77 | Cc1nc(CCNC(=O)NCC(O)c2cccc(Cl)c2)cs1 (stereo not given) | 5.885%
78 | Cc1cn2c(=O)c(-c3ccnc(N4CCC[C@@H]4CO)n3)cnc2s1 | 87.72%
79 | CCOc1cc(/C=C/c2ncc(C(=O)NC)s2)ccc1OC | 34.03%
80 | Cc1ccc(CN(C(=O)C(C)NC(N)=O)C2CC2)cc1C (stereo not given) | 10.7%
81 | CC(=O)NC1CCCN(Cc2ccc(-n3ccnc3)cc2)C1 (stereo not given) | 4.103%
82 | COc1cc(C)sc1C(=O)NCCNc1ccccc1 | -4.959%
83 | CSc1cc2c(cc1NC(=O)NCC1CCOC1)OCCO2 (stereo not given) | 0.9768%
84 | O=C(Cn1cc(Cl)cn1)NCCN1CCC(O)(c2ccc(F)cc2)CC1 | 66.04%
85 | COCCN(C)C[C@@H]1CN(C(=O)c2ccc(O)c(Cl)c2)C[C@@H]1CO | 127.9%
86 | CC(C)(C)c1cn(CC2CCCN(c3cnc4ccccc4n3)C2)nn1 (stereo not given) | 0.2574%
87 | Cn1c(NCC(O)c2ccc(F)cc2F)c(C#N)c(=O)n(C)c1=O (stereo not given) | -7.398%
88 | Cc1nn(C)c2nc(N(C)CC3CCN(CC(C)C)C3)sc12 (stereo not given) | -16.91%
89 | COCCC(=O)N1CC[C@@H](N2CCN(C)CC2)[C@@H]1Cc1ccccc1 | -8.117%
90 | CCc1nc(C)c(CN2CCCC(c3nn(C)c(=O)n3CC)C2)[nH]1 (stereo not given) | 1.561%
91 | CN(C)C(=O)CN1CCCC(CCCc2ccccn2)(C(N)=O)C1 (stereo not given) | 83.83%
92 | Cn1cc(CNCC2(O)CCCCC2)c(-c2cccnc2)n1 | 2.797%
93 | Cc1ncc(CN2CCCC(O)(c3ccc(F)cc3)CC2)n1C.O=C(O)CC(O)(CC(=O)O)C(=O)O (stereo not given) | 96.51%
94 | O=C(O)C(F)(F)F.O=C(c1ccncc1)N1CCOC2(CCCN(c3nncs3)C2)C1 (stereo not given) | 123%
95 | CCCn1nc2c(cc1=O)CN(CCCN1CCCC1=O)CC2 | -4.188%
96 | CNS(=O)(=O)Cc1ccc(CNC(=O)c2ccccn2)cc1 | 102.4%
97 | CC(C(=O)NC(C)(C)C)N1CCC(C(=O)Nc2cnccn2)CC1 (stereo not given) | -9.659%
98 | c1csc(CNCC2COCc3c(-c4ccsc4)nnn3C2)n1 (stereo not given) | -12.98%
99 | CN(CC(N)=O)Cc1c(Cl)ccc2cccnc12 | 1.669%
100 | Cc1cc(Cl)ccc1C(=O)N1C[C@H](C2CC2)[C@@H](N)C1 | -41.17%
